Measurements taken from PubChem BioAssay (EPA / NIEHS).
Inconclusive results are not listed. Active and inactive are the calls of the source. How the source made its calls: active means hit-call score of the fitted dose curve at least 0.9, where 1 is the maximum; inconclusive means response in the unintended direction; inactive means score below 0.9.

molecular target: human Retinoic Acid Receptor gamma (RARg), RARG (gene 5916) (UniProt P13631); assay: ATG_RARg_TRANS: Attagene TRANS-FACTORIAL HepG2 Assay for human Retinoic Acid Receptor gamma (RARg) (AID 2283009)
Sequence (P13631 whole entry, looked up): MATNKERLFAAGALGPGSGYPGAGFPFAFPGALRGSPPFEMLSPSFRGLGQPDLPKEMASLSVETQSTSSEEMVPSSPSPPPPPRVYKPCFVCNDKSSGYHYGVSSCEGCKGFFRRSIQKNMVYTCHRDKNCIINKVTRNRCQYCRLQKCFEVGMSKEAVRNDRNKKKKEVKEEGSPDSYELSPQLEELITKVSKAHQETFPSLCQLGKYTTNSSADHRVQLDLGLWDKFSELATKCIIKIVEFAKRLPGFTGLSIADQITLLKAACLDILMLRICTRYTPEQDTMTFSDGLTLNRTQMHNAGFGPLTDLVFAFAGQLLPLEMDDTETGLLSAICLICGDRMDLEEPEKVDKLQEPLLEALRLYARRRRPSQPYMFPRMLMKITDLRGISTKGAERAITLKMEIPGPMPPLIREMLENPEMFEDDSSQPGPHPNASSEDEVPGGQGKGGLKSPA
Experimental: ATG_TRANS is a cell-based, multiplexed-readout assay that uses HepG2, a human liver cell line, with measurements taken at 24 hours after chemical dosing in a 24-well plate.ATG_RARg_TRANS is one of 30 assay component(s) measured or calculated from the ATG_TRANS assay. It is designed to make measurements of mRNA induction, a form of inducible reporter, as detected with fluorescence intensity signals by Reverse transcription polymerase chain reaction (RT-PCR) and Capillary electrophoresis technology.Data from the assay component ATG_RARg_TRANS was analyzed into 1 assay endpoint. This assay endpoint, ATG_RARg_TRANS, was analyzed in the positive analysis fitting direction relative to DMSO as the negative control and baseline of activity. Using a type of inducible reporter, measures of mRNA for gain-of-signal activity can be used to understand the reporter gene at the transcription factor-level as they relate to the gene RARG. Furthermore, this assay endpoint can be referred to as a primary readout, because this assay has produced multiple assay endpoints where this one serves a reporter gene function. To generalize the intended target to other relatable targets, this assay endpoint is annotated to the nuclear receptor intended target family, where the subfamily is non-steroidal.
Human liver HepG2 cells are transiently transfected with multiple reporter transcription units (MRTUs) in 6-well plates using FuGene 6 reagent (Roche; 3 ml FuGene/1 mg DNA). The MRTU constructs are regulated by a cis-regulating element (promoter). […] A major difference between the CIS and TRANS system is that in CIS activities of endogenous TFs are measured, whereas the TRANS assay evaluates changes in activities of exogenous, chimeric NR-Gal4 proteins. […] At the end of 24 hour incubation, total RNA was isolated using TriZol reagent (Invitrogen). The isolated RNA is then reverse-transcribed using oligo(dT) primer and Mo-MLV reverse transcriptase (Invitrogen) with DNAse I (Ambion) treatment for 30 min. The one-tenth of the produced cDNA was amplified by PCR using Taq DNA polymerase (Invitrogen) and two reporter sequence-specific primers. The PCR products were fluorescently labeled by primer extension with 6-arboxyfluorescein (6-FAM) 5'-labeled reporter sequence-specific primer (2 min at 95 C, 20 s at 68 C and 10 min at 72 C) and these products were digested with 5U of HpaI (New England Biolabs) for 2h at 37 C. […] The raw capillary electrophoresis data was processed using Attagraph software (Attagene).

outcome, inactive:
O=C(O)Cn1c(=O)n(Cc2ccc(Br)cc2F)c(=O)c2ccc(Cl)cc21
Cc1c2ccccc2c(C)c2c1ccc1ccccc12
CCN(CC)C(=O)c1cc(S(=O)(=O)Cc2ccccc2)c(N2CCC(c3ccccc3)CC2)cc1N(CC)CCN(C)C
O=C(O)c1ccccc1-n1cc(C(=O)O)c(=O)c2cc(Nc3c(F)cc(F)cc3Cl)c(Cl)cc21
CCO[Si](CCCNC(N)=O)(OCC)OCC
CN(C[C@@H](CC[N+]12CCC(C3CCCCC3)(CC1)CC2)c1ccc(Cl)c(Cl)c1)C(=O)c1cc(C(F)(F)F)cc(C(F)(F)F)c1
Cc1oc2c(NC(=O)c3c(Cl)cccc3Cl)cccc2c1C(C)(C)O
CCCCCCCC[Si](OCC)(OCC)OCC
CC[C@@H]1C[C@H](N(Cc2cc(C(F)(F)F)cc(C(F)(F)F)c2)C(C)=O)c2cc(C(F)(F)F)ccc2N1C(=O)OC(C)C
Clc1cc(Cl)c2c(c1)N=C1CCCCCN1C2
OCCO
CCCCOC(=O)c1ccc(O)cc1
COc1cccc([C@H](O)C2CCN(CCc3ccc(F)cc3)CC2)c1OC
CCCCCCCCN(C)CCCCCCCC
Cc1cc2c(cc1C(F)(F)F)N(C(=O)Nc1ccc(Oc3cccnc3C)nc1)CC2
CCCCCCCCOC(=O)c1cc(O)c(O)c(O)c1
CCCCCCCCCC(=O)O
O=C(OCCCCCCOC(=O)c1ccccc1)c1ccccc1
CCCCCCCCCCCCO
CCN(Cc1cccnc1)C(=O)c1cccc(Cl)c1[C@]1(C)C(=O)N(Cc2ccc(OC)cc2OC)c2ccc(Cl)cc21
c1ccc(C[n+]2cccc3ccccc32)cc1
Cc1cccc2ccccc12
CCCOC(=O)c1cc(O)c(O)c(O)c1
O=c1c(-c2ccc(O)cc2)coc2cc(O)cc(O)c12
CC(C)(c1cc(Br)c(O)c(Br)c1)c1cc(Br)c(O)c(Br)c1
CC(C)(C)c1cc(/C=C2\SC(N)=NC2=O)cc(C(C)(C)C)c1O
O=C(Nc1ccc(Cl)cc1)Nc1ccc(Cl)c(Cl)c1
CC(O)CC(C)(C)O (stereo not given)
CCCC(=O)OCCC(C)C
CC1(C)NC(=O)N(c2ccc([N+](=O)[O-])c(C(F)(F)F)c2)C1=O
CCCCCCCCOc1ccc(C(=O)c2ccccc2)c(O)c1
CC/C(=C(/CC)c1ccc(O)cc1)c1ccc(O)cc1
CC(C)(O)c1ccc(CNC(=O)c2cccnc2Oc2ccc3nonc3c2)cc1
C[C@]12CC[C@@H]3c4ccc(O)cc4CC[C@H]3[C@@H]1CC[C@H]2O
CCCCCCCCCCCC[N+](C)(C)C
